Screens as filed in PubChem.
Vaccinia Venus: inhibitors of vaccinia virus (Venus reporter); Vaccinia virus Venus reporter expression, fluorescence; Potency, µM (series often up to 36.5 µM), for inactives: at the highest dose activity change, negative = inhibition, usual class: inhibitors; 330,000 compounds, 0.46% hits; AID 720580; calls by dose curve; tested in A549 cells; further: potency means the concentration at half of the fitted maximal effect; nearly all actives have a fitted effect of over 30% in size
LASV entry inh: Lassa virus entry inhibition; Potency, µM (doses to about 37.9 µM), for the others: top-dose activity change, negative = inhibition, actives largely listed as inhibitors; Lassa virus pseudotype entry inhibition, cell reporter; 300,000 compounds, 1.2% hits; calls by dose curve; tested in HEK293 cells; further: potency means the concentration at half of the fitted maximal effect; nearly all actives have a fitted effect of over 50% in size
HCV inh: HCV inhibition | Potency, µM (series often up to 41.8 µM), for the others: at the highest dose activity change, negative = inhibition, most hits filed as inhibitors | 340,000 compounds, 3.4% hits | Huh7.5.1 HCVcc-Cre infection, luciferase reporter, 44 h; active means well fitted inhibition curve with a large enough effect; inconclusive means small, poorly fitted or top-dose-only effect, or another doubt; inactive means no such curve, though single readings can be large or run the other way; further: potency means the concentration at half of the fitted maximal effect
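Seed cells (1,000/well) for 4 h; treat with compound and infect with HCVcc-Cre, moi about 0.5. Incubate 44 h, then detect luciferase activity.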
Vaccinia mCherry: inhibitors of vaccinia virus infection (mCherry reporter signal) | Potency, µM (doses to about 36.5 µM), inactives show at the top dose activity change, negative = inhibition, usual class: inhibitors | 310,000 compounds, 0.63% hits | Vaccinia virus mCherry reporter infection, fluorescence | AID 720579; calls by dose curve; tested in A549 cells; further: potency means the concentration at half of the fitted maximal effect; nearly all actives have a fitted effect of over 35% in size
MARV entry inh: blocks Marburg virus binding to or entry into cells; Marburg virus pseudotyped entry inhibition, cell reporter; Potency, µM (top dose mostly 37.8 µM), inactives show at the top dose activity change, negative = inhibition, hits mostly inhibitors; 300,000 compounds, 1.8% hits; AID 540276; calls by dose curve; tested in HEK293 cells; further: potency means the concentration at half of the fitted maximal effect
HCMV antiviral: inhibitors of human cytomegalovirus | HFF cells, HCMV-luciferase reporter, 72 h; active compounds read low | 410,000 compounds, 4.5% hits | activity change, negative = inhibition, % at 57.5 µM; in the data active means activity change below about -60%; inconclusive means no clear call, values can overlap the other calls; inactive means above about -39%
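Two-dose cell screen: HFF monolayers treated with compounds and infected with luciferase-expressing HCMV at 1 PFU/cell, 72 h at 37C, then lysed for luciferase measurement.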
* hit, by the source's call; i = inactive; ? = inconclusive; . = not tested or not shown; + = active, no number; [ ] = another dose, or the depositor's remark. Shown are actives, neighbours in structure and some others; about 7.8% of the full set was active somewhere. On the % scale 0 is the no-effect control and ±100 the full control effect.

SMILES	Vaccinia Venus	LASV entry inh	HCV inh	Vaccinia mCherry	MARV entry inh	HCMV antiviral
COc1cc(C(O)c2nc(-c3cc4ccccc4o3)cs2)ccc1F (stereo not drawn)	-16.8%	.	.	i	.	-76.6*
O=C(/C=C/c1ccccc1)CC(O)(c1ccccc1)C(F)(F)C(F)F (stereo not drawn)	-21.3%	?	?	-5.0%	?	?
O=C(CSc1ccccc1)NCC1(N2CCOCC2)CCCCC1	-4.2%	1.2%	-11.6%	-17.8%	-29.0%	-76.8*
COc1cc2nc(Cl)nc(NC3CCN(C)CC3)c2cc1OC	-19.3%	.	.	-25.3%	.	.
Cc1ccc(C(C)C)c(OCC(=O)NCC2(N3CCOCC3)CCCCC2)c1	-23.3%	-5.6%[46.1 µM]	.	-16.5%	?	?
Cc1cc(N(CCO)CCO)ccc1N=Nc1cc(F)ccc1F	?	18.0%	?	-23.0%	?	-12.0
COc1ccc(/C=C/C(=O)CC(O)(c2ccccc2)C(F)(F)F)cc1 (stereo not drawn)	-29.1%	?	-11.6%	-25.5%	?	-100.4*
Cn1nnnc1SCCCNCc1ccccc1OCc1ccccc1Cl	-20.5%[7.34 µM]	-18.6%[46.1 µM]	.	-17.5%[7.34 µM]	?	-63.3*
CC(C)(C)OC(=O)N(CCc1ccccc1)Cc1ccc(OCc2cccc(NC(=O)C3CC3)c2)cc1	-25.9%	.	12.6µM*	i	.	?
Cc1cc(C(=O)COC(=O)c2cc(O)c3ccccc3c2O)c(C)n1CC1CCCO1 (stereo not drawn)	0.2%	6.8%	?	i	?	.
Cc1cccc(NC(=O)CSc2cc(C)c3ccccc3n2)c1	16.4%	?	.	1.5%	2.24µM*	-74.0*
CCOC(=O)NC(=O)CSc1nc(C)cc(C)c1C#N	.	-19.5%	-1.3%	.	0.1%	87.3
Cc1ccnc2cc(Cl)c(Cl)cc12	-8.1%	.	.	0.1%	.	.
CCOCCCn1c(=NC(=O)c2ccco2)c(C(=O)OCC)cc2c(=O)n3cccc(C)c3nc21	.	.	11.2µM*	.	.	-7.7
COc1cc2c(cc1OC)C(c1ccc(F)cc1)N(c1ccccc1)C(=O)C2 (stereo not drawn)	2.6%	-4.7%[46.1 µM]	.	-2.6%	1.2%[46.1 µM]	28.4
Cc1nc(N)sc1-c1csc(Nc2ncccn2)n1	-6.8%	2.9%	?	-6.1%	?	-77.1*
COc1ccc(NC(=O)CN2C(=O)CSc3ccc(S(=O)(=O)N(C)C)cc32)cc1Cl	-6.7%	0.6%[46.1 µM]	.	-13.4%	.	-23.1
COc1cccc(Nc2nc(N)nc(CCl)n2)c1	?	?	?	10µM*	?	-79.6*
Cc1ccc(N(CC(=O)Nc2ccc(Br)cc2)S(=O)(=O)c2cccs2)cc1	8.9%	2.9%[46.1 µM]	.	-3.8%	4.0%[46.1 µM]	-18.6
Cc1ccc2c(CN3CCN(S(=O)(=O)c4ccc5c(c4)OCCO5)CC3)cc(=O)oc2c1C	0.1%	?	12.6µM*	-10.5%	?	-77.9*
COc1cccc(/C=C/c2nc(C#N)c(N3CCCCC3)o2)c1	0.7%	-17.9%[46.1 µM]	.	1.7%	0.5%[46.1 µM]	-8.2
COC[C@@H]1CCCN1c1ccc2c(c1)O[C@@H](COCc1ccccc1)CN([C@H](C)c1ccccc1)S2(=O)=O	3.3%	.	.	1.5%	.	-64.7*
Cc1ccc(Cl)cc1NC(=O)CN1C(=O)c2ccccc2Sc2ncccc21	-0.8%	14.8%[46.1 µM]	.	-11.9%	.	-9.2
O=C(Cc1ccccc1)N/N=C/c1cc(Br)cc(Cl)c1O	?	?	?	12.6µM*	?	-18.5
COc1ccc(N2CCN(C(=O)c3cnc(N4CCCC4)nc3C)CC2)cc1	-0.8%	?	.	-1.9%	.	-18.1
COc1ccc2c(Cn3cnc4cc([N+](=O)[O-])ccc4c3=O)cc(=O)oc2c1	-18.2%	?	-4.7%	i	4.47µM*	.
COc1ccccc1C(=O)Nc1cc(Cl)ccc1O	3.6%	-9.8%	?	.	-10.4%	29.5
CN1[C@@H]2CC[C@H]1CC(OC(c1ccccc1)c1ccccc1)C2 (stereo partly drawn)	-10.3%	.	.	-21.0%	5.01µM*	.
O=C(NCc1ccccc1Cl)c1ccc(NC(=O)N2CCSc3ncccc32)cc1	-8.4%	4.0%[46.1 µM]	.	-4.9%	.	+
